The source made the active and inactive calls. Rule for the calls: active = hit-call score of the fitted dose curve at least 0.9, where 1 is the maximum; inactive = score below 0.9.
What was measured:
[1] = ATG_CRE_CIS: Attagene CIS-FACTORIAL HepG2 Assay for human cAMP Responsive Element (CRE) binding protein 3 (AID 2282926); settings: HepG2 CRE cis-reporter, Attagene multiplexed mRNA; actives raise or lower the signal
How it was run: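 Readout: fluorescently labelled reporter transcripts resolved by capillary electrophoresis after RT-PCR, taken 24 h post-dosing in transfected HepG2. Endogenous transcription factor activity drives each cis-element reporter; gain or loss of signal fitted relative to DMSO control.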

[2] = target: CCAAT/enhancer-binding protein beta (Homo sapiens) (UniProt P17676); assay: ATG_C_EBP_CIS: Attagene CIS-FACTORIAL HepG2 Assay for human CCAAT/Enhancer Binding Protein (C/EBP) beta (AID 2282927); settings: HepG2 Attagene cis-factorial transcription factor reporter; actives raise or lower the signal
CCAAT/enhancer-binding protein beta (Homo sapiens), sequence (P17676 whole entry, looked up, the tested form may be a part): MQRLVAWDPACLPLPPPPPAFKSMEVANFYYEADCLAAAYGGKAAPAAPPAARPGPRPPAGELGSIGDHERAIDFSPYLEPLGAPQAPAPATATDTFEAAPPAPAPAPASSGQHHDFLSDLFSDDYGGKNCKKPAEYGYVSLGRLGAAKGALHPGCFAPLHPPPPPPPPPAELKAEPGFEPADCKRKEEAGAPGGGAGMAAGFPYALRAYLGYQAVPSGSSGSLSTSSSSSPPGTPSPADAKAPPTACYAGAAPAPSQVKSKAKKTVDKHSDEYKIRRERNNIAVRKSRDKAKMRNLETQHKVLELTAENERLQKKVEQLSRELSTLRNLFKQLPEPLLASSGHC
How it was run: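 Endogenous C/EBPb-driven reporter transcripts measured in transfected human HepG2 cells at 24 h via RT-PCR and capillary electrophoresis of labelled fragments. Activity fitted in both directions relative to DMSO baseline.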

[3] = ATG_CMV_CIS: Attagene CIS-FACTORIAL HepG2 Assay for human CMV (Internal Marker) (AID 2282928); settings: HepG2 CMV promoter reporter, transcription factor profiling; actives raise or lower the signal;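 note: endpoint acts as a background internal control marker rather than a target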
How it was run: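 Reporter transcripts from transfected HepG2 cells are isolated after 24 h of chemical dosing, reverse-transcribed and amplified. Fragments labeled with 6-FAM are cut with HpaI and quantified by capillary electrophoresis; DMSO defines baseline.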

[4] = ATG_DR4_LXR_CIS: Attagene CIS-FACTORIAL HepG2 Assay for human Liver X Receptor (LXR), DR4 submotif (AID 2282929); settings: HepG2 Attagene DR4 cis-reporter, mRNA transcription; actives raise or lower the signal
How it was run: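 The endpoint is DR4-element-driven reporter transcripts after 24 h chemical exposure of transfected HepG2 cells. These were measured via RT-PCR and capillary electrophoresis, and gain or loss of signal was fitted relative to DMSO controls.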

[5] = target: Aryl hydrocarbon receptor (Homo sapiens) (UniProt P35869); assay: ATG_Ahr_CIS: Attagene CIS-FACTORIAL HepG2 Assay for human Aryl Hydrocarbon Receptor (Ahr) (AID 2282930); settings: HepG2 AhR cis-factorial reporter transcription; actives raise or lower the signal
Aryl hydrocarbon receptor (Homo sapiens), sequence (P35869 whole entry, looked up): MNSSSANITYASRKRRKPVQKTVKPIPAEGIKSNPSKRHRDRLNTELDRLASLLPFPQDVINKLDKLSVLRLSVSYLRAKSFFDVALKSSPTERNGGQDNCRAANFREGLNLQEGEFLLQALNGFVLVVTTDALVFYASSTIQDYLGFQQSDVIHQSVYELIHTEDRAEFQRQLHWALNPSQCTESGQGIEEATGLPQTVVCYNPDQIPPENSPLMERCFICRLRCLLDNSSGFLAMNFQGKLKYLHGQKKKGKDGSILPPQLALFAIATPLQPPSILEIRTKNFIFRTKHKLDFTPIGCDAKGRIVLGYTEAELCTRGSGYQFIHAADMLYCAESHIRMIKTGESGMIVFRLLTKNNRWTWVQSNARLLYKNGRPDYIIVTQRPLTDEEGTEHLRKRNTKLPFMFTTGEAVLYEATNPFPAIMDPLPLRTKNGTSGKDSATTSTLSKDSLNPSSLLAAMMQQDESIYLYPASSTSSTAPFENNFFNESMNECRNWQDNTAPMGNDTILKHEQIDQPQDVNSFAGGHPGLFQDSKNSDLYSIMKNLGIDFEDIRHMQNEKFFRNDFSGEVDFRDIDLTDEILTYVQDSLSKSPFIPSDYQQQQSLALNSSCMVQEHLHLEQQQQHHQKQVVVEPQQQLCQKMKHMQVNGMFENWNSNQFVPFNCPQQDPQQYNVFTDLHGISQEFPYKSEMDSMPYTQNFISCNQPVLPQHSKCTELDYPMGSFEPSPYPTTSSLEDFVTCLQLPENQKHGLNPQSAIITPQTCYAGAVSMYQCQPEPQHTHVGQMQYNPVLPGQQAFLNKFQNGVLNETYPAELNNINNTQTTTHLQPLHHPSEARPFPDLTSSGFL
How it was run: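 Reporter mRNA levels, quantified by RT-PCR and fluorescent capillary electrophoresis, reflect endogenous AhR transcriptional activity in HepG2 cells carrying transfected cis-promoter reporter constructs. Readout at 24 h post-dose; gain or loss fitted against DMSO baseline.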

[6] = ATG_AP_1_CIS: Attagene CIS-FACTORIAL HepG2 Assay for human Activator Protein 1 (AP-1) (AID 2282931); settings: HepG2 Attagene cis-factorial AP-1 reporter mRNA; actives raise or lower the signal
How it was run: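 Readout is reporter transcript level from endogenous transcription factor activity, quantified by RT-PCR with fluorescent primer extension and capillary electrophoresis. Transiently transfected HepG2 cells, 24 h exposure. Curves fitted both directions versus DMSO.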

[7] = ATG_AP_2_CIS: Attagene CIS-FACTORIAL HepG2 Assay for human Activator Protein 2 (AP-2) (AID 2282932); settings: HepG2 AP-2 cis-reporter, Attagene transcription factor profiling; actives raise or lower the signal
How it was run: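 Transiently transfected HepG2 cells are exposed to chemical for 24 h. Reporter transcripts are then measured as fluorescence following RT-PCR and capillary separation, and gain- or loss-of-signal is fitted relative to DMSO.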

[8] = ATG_BRE_CIS: Attagene CIS-FACTORIAL HepG2 Assay for human Bone Morphogenetic Protein (BMP) Response Element (BRE) (AID 2282933); settings: HepG2 BMP response element reporter, Attagene transcription factor profiling; actives raise or lower the signal
How it was run: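 After a 24 h chemical treatment, transiently transfected HepG2 cells were lysed for RNA; reporter transcripts were quantified by fluorescent RT-PCR and capillary electrophoresis, normalised to DMSO.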

[9] = ATG_E_Box_CIS: Attagene CIS-FACTORIAL HepG2 Assay for human Enhancer Box (E-box) (AID 2282936); settings: HepG2 E-box cis-reporter transcription, actives raise or lower the signal
How it was run: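 Fluorescent reporter fragments separated by capillary electrophoresis gave the signal; mRNA came from HepG2 cells transfected with cis-element reporters and treated 24 h. Curves fitted bidirectionally relative to DMSO controls.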

[10] = ATG_M_61_CIS: Attagene CIS-FACTORIAL HepG2 Assay for M61 Transcription Factor (Internal Marker) (AID 2282937); settings: HepG2 Attagene CIS-FACTORIAL M61 internal marker reporter; actives raise or lower the signal
How it was run: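 Readout is reporter mRNA by RT-PCR, fluorescent primer extension and capillary electrophoresis, with gain or loss fitted relative to DMSO. Transfected HepG2 cells carrying endogenous-TF-driven cis reporters were exposed to chemicals for 24 hours.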

[11] = ATG_EGR_CIS: Attagene CIS-FACTORIAL HepG2 Assay for human Early Growth Response 1 (EGR1) (AID 2282938); settings: HepG2 Attagene CIS-FACTORIAL EGR reporter mRNA; actives raise or lower the signal
How it was run: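 After 24 h compound exposure, RNA from reporter-transfected HepG2 cells was reverse-transcribed, PCR-amplified, fluorescently labelled and resolved by capillary electrophoresis. EGR1 reporter transcript changes, up or down, were fitted against DMSO, reflecting endogenous transcription-factor activity.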

[12] = ATG_M_19_CIS: Attagene CIS-FACTORIAL HepG2 Assay for M19 Transcription Factor (Internal Marker) (AID 2282939); settings: HepG2 Attagene CIS-FACTORIAL M19 internal marker reporter; actives raise or lower the signal
How it was run: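 In this multiplexed cell assay, transiently transfected HepG2 reporter units report endogenous transcription-factor activity; after 24 hours of treatment, labelled reporter cDNA fragments are quantified by capillary electrophoresis and fitted bidirectionally against DMSO.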

[13] = target: Hepatocyte nuclear factor 3-beta (Homo sapiens) (UniProt Q9Y261); assay: ATG_FoxA2_CIS: Attagene CIS-FACTORIAL HepG2 Assay for human Forkhead box A2 (FOXA2) (AID 2282942); settings: HepG2 cis-reporter transcription factor activity, 24 h; actives raise or lower the signal
Hepatocyte nuclear factor 3-beta (Homo sapiens), sequence (Q9Y261 whole entry, looked up): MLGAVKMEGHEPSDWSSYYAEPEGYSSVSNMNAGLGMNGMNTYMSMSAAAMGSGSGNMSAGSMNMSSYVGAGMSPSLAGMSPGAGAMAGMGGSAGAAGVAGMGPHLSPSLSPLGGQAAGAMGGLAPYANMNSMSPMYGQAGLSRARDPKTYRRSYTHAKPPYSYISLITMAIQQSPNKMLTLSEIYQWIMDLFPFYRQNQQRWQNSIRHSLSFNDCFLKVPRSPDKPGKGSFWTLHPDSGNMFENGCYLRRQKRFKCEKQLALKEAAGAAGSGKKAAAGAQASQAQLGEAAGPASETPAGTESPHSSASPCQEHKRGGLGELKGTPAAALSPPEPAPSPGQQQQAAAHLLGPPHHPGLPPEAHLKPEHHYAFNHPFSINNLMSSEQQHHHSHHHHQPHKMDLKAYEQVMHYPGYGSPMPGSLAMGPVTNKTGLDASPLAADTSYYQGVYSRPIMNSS
How it was run: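 Endogenous transcription factor activity is captured via cis-element-driven reporter transcripts in transfected HepG2. Total RNA taken at 24 h post-dosing; labelled RT-PCR products resolved by capillary electrophoresis. Gain or loss fitted versus DMSO.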

[14] = ATG_FoxO_CIS: Attagene CIS-FACTORIAL HepG2 Assay for human Forkhead box O (FoxO) (AID 2282943); settings: HepG2 Attagene cis-reporter, FoxO element, mRNA; actives raise or lower the signal
How it was run: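 Endogenous transcription factor activity read from multiplexed cis-promoter reporter transcripts in transiently transfected HepG2, 24 h after dosing. Reporter RNA measured via RT-PCR plus capillary electrophoresis of FAM-labeled products; gain or loss relative to DMSO.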

[15] = ATG_GATA_CIS: Attagene CIS-FACTORIAL HepG2 Assay for human GATA Binding Protein (AID 2282944); settings: HepG2 GATA cis-element reporter, Attagene multiplex mRNA; actives raise or lower the signal
How it was run: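 Measures endogenous transcription factor-driven reporter mRNA in HepG2 cells transiently carrying cis-regulated constructs. 24 h dosing; RNA via oligo(dT) reverse transcription, PCR, HpaI digestion, capillary electrophoresis; fitted relative to DMSO.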

[16] = ATG_GLI_CIS: Attagene CIS-FACTORIAL HepG2 Assay for human Zinc Finger Protein GLI1 (AID 2282945); settings: HepG2, Attagene cis-factorial reporter mRNA, GLI element; actives raise or lower the signal
How it was run: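 Bidirectional curve fits relative to DMSO, using reporter mRNA levels from RT-PCR plus capillary electrophoresis. Cells were HepG2 transiently carrying cis-regulated reporter constructs, harvested 24 h after dosing.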

[17] = target: Retinoic acid receptor alpha (Homo sapiens) (UniProt P10276); assay: ATG_DR5_RAR_CIS: Attagene CIS-FACTORIAL HepG2 Assay for human Retinoic Acid Receptor Alpha (RARE), DR5 submotif (AID 2282934); settings: HepG2 Attagene cis-factorial RARE DR5 reporter, mRNA; actives raise or lower the signal
Retinoic acid receptor alpha (Homo sapiens), sequence (P10276 whole entry, looked up): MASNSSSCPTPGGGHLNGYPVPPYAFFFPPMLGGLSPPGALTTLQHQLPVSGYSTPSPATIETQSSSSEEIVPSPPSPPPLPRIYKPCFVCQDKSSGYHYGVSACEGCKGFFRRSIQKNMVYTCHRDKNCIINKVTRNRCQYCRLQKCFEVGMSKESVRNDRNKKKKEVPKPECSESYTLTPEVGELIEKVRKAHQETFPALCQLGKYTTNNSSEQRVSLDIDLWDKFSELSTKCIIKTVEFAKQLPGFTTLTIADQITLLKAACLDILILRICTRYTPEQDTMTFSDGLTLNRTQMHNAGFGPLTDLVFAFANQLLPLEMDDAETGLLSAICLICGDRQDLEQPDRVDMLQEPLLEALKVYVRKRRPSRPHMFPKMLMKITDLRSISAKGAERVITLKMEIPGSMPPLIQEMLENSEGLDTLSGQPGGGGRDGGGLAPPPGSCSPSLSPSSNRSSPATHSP
How it was run: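 Reporter transcripts from a DR5-regulated unit, measured via RT-PCR plus capillary electrophoresis, reflect endogenous RAR activity in transiently transfected human HepG2 liver cells. Exposure lasted 24 h; gain or loss of signal scored against DMSO.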

[18] = target: Transcription factor E2F1 (Homo sapiens) (UniProt Q01094); assay: ATG_E2F_CIS: Attagene CIS-FACTORIAL HepG2 Assay for human E2F Transcription Factor 1 (AID 2282935); settings: HepG2 Attagene cis-reporter, E2F reporter RNA transcripts; actives raise or lower the signal
Transcription factor E2F1 (Homo sapiens), sequence (Q01094 whole entry, looked up): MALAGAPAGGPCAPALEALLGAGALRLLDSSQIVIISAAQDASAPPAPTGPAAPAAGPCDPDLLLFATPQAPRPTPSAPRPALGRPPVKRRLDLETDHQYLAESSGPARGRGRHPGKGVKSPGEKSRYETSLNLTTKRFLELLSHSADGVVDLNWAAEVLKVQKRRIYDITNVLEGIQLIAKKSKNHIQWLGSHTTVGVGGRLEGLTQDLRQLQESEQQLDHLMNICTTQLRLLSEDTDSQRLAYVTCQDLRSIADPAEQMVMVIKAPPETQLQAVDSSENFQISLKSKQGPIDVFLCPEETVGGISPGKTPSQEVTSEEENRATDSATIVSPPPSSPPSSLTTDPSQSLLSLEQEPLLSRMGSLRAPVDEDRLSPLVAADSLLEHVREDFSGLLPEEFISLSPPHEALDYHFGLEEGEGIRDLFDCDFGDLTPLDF
How it was run: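 Fluorescent RT-PCR products, digested with HpaI for 2 h at 37 C, are separated by capillary electrophoresis. Source RNA comes from transfected HepG2 cultures treated for 24 h.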

[19] = ATG_Ets_CIS: Attagene CIS-FACTORIAL HepG2 Assay for human Erythroblast Transformation Specific (ETS) (AID 2282941); settings: HepG2 ETS cis-reporter transcription, actives raise or lower the signal
How it was run: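 Bidirectional fit versus DMSO of reporter mRNA signal, detected by RT-PCR and capillary electrophoresis in HepG2 cells transiently transfected with cis-element reporters and dosed 24 h.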

[20] = ATG_ERE_CIS: Attagene CIS-FACTORIAL HepG2 Assay for Estrogen Response Element (ERE) (AID 2282940); settings: HepG2 ERE cis-reporter, Attagene RNA transcript; actives raise or lower the signal
How it was run: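 Measuring endogenous transcription factor output, the assay doses transfected HepG2 cells for 24 hours and quantifies reporter transcripts by fluorescent RT-PCR and capillary electrophoresis, with DMSO as baseline.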

## C=CC(C)(O)CCC=C(C)CCC=C(C)C (configuration not stated)
[1]
  AC50: 126 µM (active)
[2]
  AC50: 137 µM (active)
[3]
  AC50: 183 µM (active)
[4]
  outcome: inactive
[5]
  AC50: 51 µM (active)
[6]
  AC50: 154 µM (active)
[7]
  AC50: 161 µM (active)
[8]
  outcome: inactive
[9]
  AC50: 131 µM (active)
[10]
  AC50: 166 µM (active)
[11]
  AC50: 100 µM (active)
[12]
  AC50: 176 µM (active)
[13]
  outcome: inactive
[14]
  outcome: inactive
[15]
  outcome: inactive
[16]
  AC50: 178 µM (active)

## Cc1ccc2ccccc2n1
[1]
  outcome: inactive
[2]
  outcome: inactive
[3]
  outcome: inactive
[4]
  outcome: inactive
[5]
  AC50: 18.3 µM (active)
[6]
  outcome: inactive
[7]
  outcome: inactive
[17]
  outcome: inactive
[18]
  outcome: inactive
[9]
  outcome: inactive
[10]
  outcome: inactive
[11]
  outcome: inactive
[12]
  outcome: inactive
[19]
  outcome: inactive
[13]
  outcome: inactive
[14]
  outcome: inactive
[15]
  outcome: inactive
[16]
  outcome: inactive

## CC(C)=CCCC(C)CC=O (configuration not stated)
[1]
  outcome: inactive
[2]
  outcome: inactive
[3]
  outcome: inactive
[4]
  outcome: inactive
[5]
  outcome: inactive
[6]
  outcome: inactive
[7]
  outcome: inactive
[8]
  outcome: inactive
[18]
  outcome: inactive
[10]
  outcome: inactive
[11]
  outcome: inactive
[12]
  outcome: inactive
[19]
  outcome: inactive
[13]
  outcome: inactive
[14]
  outcome: inactive
[15]
  outcome: inactive
[16]
  outcome: inactive

## COC(=O)Cc1cccc2ccccc12
[1]
  outcome: inactive
[2]
  outcome: inactive
[3]
  outcome: inactive
[4]
  outcome: inactive
[5]
  outcome: inactive
[6]
  outcome: inactive
[7]
  outcome: inactive
[8]
  outcome: inactive
[18]
  outcome: inactive
[12]
  outcome: inactive
[20]
  outcome: inactive
[19]
  outcome: inactive
[13]
  outcome: inactive
[14]
  outcome: inactive
[16]
  outcome: inactive

## OC1OC[C@@H](O)[C@H](O)[C@H]1O (some centres not stated)
[1]
  outcome: inactive
[2]
  outcome: inactive
[3]
  outcome: inactive
[4]
  outcome: inactive
[5]
  outcome: inactive
[6]
  outcome: inactive
[7]
  outcome: inactive
[8]
  outcome: inactive
[18]
  outcome: inactive
[10]
  outcome: inactive
[11]
  outcome: inactive
[12]
  outcome: inactive
[19]
  outcome: inactive
[13]
  outcome: inactive
[14]
  outcome: inactive
[15]
  outcome: inactive
[16]
  outcome: inactive

## O=C(O)c1cn(C2CC2)c2cc(N3CCNCC3)c(F)cc2c1=O
[1]
  outcome: inactive
[2]
  outcome: inactive
[3]
  outcome: inactive
[4]
  outcome: inactive
[5]
  outcome: inactive
[6]
  outcome: inactive
[7]
  outcome: inactive
[18]
  outcome: inactive
[9]
  outcome: inactive
[10]
  outcome: inactive
[11]
  outcome: inactive
[12]
  outcome: inactive
[20]
  outcome: inactive
[19]
  outcome: inactive
[13]
  outcome: inactive
[14]
  outcome: inactive
[15]
  outcome: inactive
[16]
  outcome: inactive

## CCCC1CCC(=O)O1 (configuration not stated)
[1]
  outcome: inactive
[2]
  outcome: inactive
[3]
  outcome: inactive
[4]
  outcome: inactive
[5]
  AC50: 10.2 µM (active)
[6]
  outcome: inactive
[7]
  outcome: inactive
[8]
  outcome: inactive
[18]
  outcome: inactive
[10]
  outcome: inactive
[12]
  outcome: inactive
[19]
  outcome: inactive
[14]
  outcome: inactive
[15]
  outcome: inactive
[16]
  outcome: inactive

## CCCC/C=C\CCCCCCCCCC=O
[1]
  outcome: inactive
[2]
  outcome: inactive
[3]
  outcome: inactive
[4]
  outcome: inactive
[5]
  outcome: inactive
[6]
  outcome: inactive
[7]
  outcome: inactive
[8]
  outcome: inactive
[9]
  outcome: inactive
[10]
  outcome: inactive
[11]
  outcome: inactive
[12]
  outcome: inactive
[13]
  outcome: inactive
[14]
  outcome: inactive
[15]
  outcome: inactive
[16]
  outcome: inactive
